Experimental data taken from PubChem BioAssay (NCI).
About 83,000 compounds went through this panel and 20% of them were active in at least one assay; those are over-represented in the sample as a whole.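 Compound tested at a single concentration for 48 hours in 96-well plates; a percent growth value below 10 was scored as active.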 Unmarked numbers belong to inactive results. Active and inactive are the calls of the source.

Experiments:
Assay in all cases: NCI-60 one-dose screen, 48 h (100 = growth as untreated, 0 = no growth, -100 = all killed)
Conditions in all cases: 10 µM unless noted
[1] = test system: DU-145 prostate
[2] = test system: K-562 leukemia
[3] = test system: MALME-3M melanoma
[4] = test system: MDA-MB-231 breast
[5] = test system: RXF 393 renal
[6] = test system: SF-268 CNS
[7] = test system: SF-295 CNS
[8] = test system: SF-539 CNS
[9] = test system: UACC-257 melanoma
[10] = test system: M14 melanoma
[11] = test system: HCT-15 colon
[12] = test system: HT29 colon
[13] = test system: SNB-75 CNS
[14] = test system: SNB-19 CNS
[15] = test system: U251 CNS
[16] = test system: PC-3 prostate
[17] = test system: SK-MEL-5 melanoma
[18] = test system: UACC-62 melanoma
[19] = test system: LOX IMVI melanoma
[20] = test system: SK-MEL-28 melanoma

| Compound | growth [1] | growth [2] | growth [3] | growth [4] | growth [5] | growth [6] | growth [7] | growth [8] | growth [9] | growth [10] | growth [11] | growth [12] | growth [13] | growth [14] | growth [15] | growth [16] | growth [17] | growth [18] | growth [19] | growth [20] |
| --- | --- | --- | --- | --- | --- | --- | --- | --- | --- | --- | --- | --- | --- | --- | --- | --- | --- | --- | --- | --- |
| C=C1c2c(Cl)ccc(O)c2C(O)=C2C(=O)[C@]3(O)C(O)=C(C(N)=O)C(=O)[C@@H](N(C)C)[C@@H]3[C@@H](O)[C@H]12 | 21.9% | 3.66% (active) | -15% (active) | 11% | 12.4% | 11.8% | -4.14% (active) | 5.14% (active) | -4.26% (active) | 9.22% (active) | 13.7% | 10.9% | 0.44% (active) | 20.9% | 4.36% (active) | -8.47% (active) | 20.4% | 7.11% (active) | 0.768% (active) | 25.8% |
| COc1ccc(/C=C/C(=O)c2ccc(-n3cc(CN4CCN(c5cc6c(cc5F)c(=O)c(C(=O)O)cn6C5CC5)CC4)nn3)cc2)cc1OC | 45.8% | 7.81% (active) | 57.5% | 55.4% | 4.51% (active) | 59.5% | 67.5% | 7.09% (active) | 62% | 28.2% | 33.8% | 4.76% (active) | 65.5% | 44.7% | 10.6% | 9.95% (active) | 50.9% | 54.1% | -1.51% (active) | 34.6% |
| CCN(CC)CCC(C(=O)O)(c1ccccc1)c1ccccc1 | 107% | 102% | 89.7% | 99.4% | 118% | 93.9% | 97% | 93.9% | 113% | 97% | 103% | 94.9% | 86.8% | 104% | 109% | 103% | 104% | 97.9% | 95.7% | 109% |
| O=C(O)c1ccc(-n2cc(/C=N/Nc3ccc(Cl)cc3)c(-c3ccc(F)c(F)c3)n2)cc1 | 85.4% | 7.69% (active) | 36% | 93% | 108% | 71.1% | 66.6% | 88.2% | 99.4% | 57.5% | 52.1% | 93.4% | 89.6% | 86.6% | 81.1% | 60.2% | 72.3% | 39.1% | 44.2% | 73.6% |
| O=C(Nc1ccc(-n2ccc3c(NC(=O)c4ccccc4)nccc32)cc1)Nc1ccc(Cl)c(Cl)c1 | -32.6% (active) | -27.3% (active) | -46.9% (active) | -65.2% (active) | -93.9% (active) | 1.8% (active) | -67% (active) | -58.6% (active) | -69% (active) | -69.8% (active) | -50.8% (active) | -42.8% (active) | -7.26% (active) | -40.2% (active) | -79.6% (active) | 23.9% | -97.9% (active) | -46.4% (active) | -72.4% (active) | 18.2% |
| Cc1ccc(NC(=O)CN2CCOCC2)cc1Cl | 102% | 94.7% | 102% | 96% | 104% | 103% | 94.3% | 98.7% | 88.1% | 100% | 102% | 80.6% | 97.4% | 94.8% | 97.7% | 74.7% | 95.6% | 92.7% | 101% | 104% |
| COC(=O)c1ccc(NC(N)=NCC(C)(C)COc2ccc(C(F)(F)F)cc2)nc1 | 68.8% | -31.8% (active) | 82.4% | 48.8% | 70.7% | 66.8% | 57.1% | 82.6% | 62.4% | 55.6% | 18.1% | 9.44% (active) | 86.8% | 68.8% | 40.1% | 50.9% | 23.2% | 65.5% | 16.5% | 90.1% |
| Nc1nccc(=S)[nH]1 | 112% | 97.8% | 112% | 112% | 92.5% | 98.6% | 103% | 107% | 75.7% | 106% | 98.7% | 75.3% | 94% | 104% | 102% | 102% | 111% | 90% | 100% | 106% |
| Cc1ccc2[nH]c3nc4cccnc4c(C)c3c2c1 | 102% | 89.1% | 127% | 37.1% | 84.7% | 92.3% | 99.9% | 76.2% | 112% | 103% | 88.1% | 92.6% | 77.6% | 79% | 75.7% | 92.7% | 95.2% | 100% | 89.7% | 119% |
| O=C(Nc1ccc(-n2ccc3c(NC(=O)c4ccccc4)ncnc32)cc1)c1cccc(C(F)(F)F)c1 | 35.1% | 28.7% | 77.3% | 51.5% | 43.9% | 38.9% | 33.2% | 35.5% | 60.8% | 30.9% | 19.7% | 22% | 63.9% | 57.4% | 27.3% | 43.7% | 33.1% | 25.4% | 3.47% (active) | 71.2% |
| CC1(C)CC(=O)C2=C(C1)OC1=C(C(=O)CC(C)(C)C1)C2c1ccc(OCc2cn(-c3ccc(F)cc3F)nn2)cc1 | 92.2% | 73.8% | 89.6% | 91.8% | 107% | 84.9% | 95.5% | 99.8% | 83.3% | 87.3% | 105% | 96.9% | 104% | 99.9% | 91.7% | 77.7% | 58.4% | 58.6% | 97.7% | 103% |
| CN1CCN(C(=O)/C=C/c2ccc([N+](=O)[O-])o2)CC1 | 92.6% | 86.6% | 22.6% | 87.8% | -14.9% (active) | 87.6% | 134% | 107% | 1.85% (active) | 92.4% | 63.8% | 81.8% | 95.2% | 98% | 90% | 95.7% | 90.1% | 69.9% | 66.7% | 35.8% |
| O=C(Nc1ccc(-n2cc(-c3ccncc3)c(-c3ccc(O)c(Cl)c3)n2)cc1)c1ccc(Cl)c(Cl)c1 | 46.1% | 11.7% | 46.8% | -33.8% (active) | -83.2% (active) | 54.5% | -16.3% (active) | 10.6% | 69.5% | -35.7% (active) | 18.2% | -10.4% (active) | 70% | 59.6% | 26.8% | 20.2% | -20.3% (active) | 59.1% | -29.1% (active) | 59.7% |
| Nc1ncc(-c2ccc3ncnc(Nc4cncc(Cl)c4)c3c2)cn1 | 49.7% | 82.9% | 38.7% | 66.5% | 60.3% | 68.2% | 77.2% | 78.1% | 82.9% | 77.9% | 73.2% | 68.6% | 31.4% | 76.7% | 73.3% | 48.8% | 66.4% | 56.9% | 61.5% | 69.5% |
| COc1cc(-c2nc(N)n(CC(=O)Nc3ccc(/C(C)=N\O)cc3)n2)cc(OC)c1OC | 108% | 96.1% | 96.7% | 103% | 105% | 93.5% | 101% | 97.1% | 63.7% | 101% | 101% | 86.4% | 74.1% | 99.9% | 85.8% | 76.7% | 97.9% | 83.6% | 99.6% | 94.2% |
